Data published in the supplement of paper PMC11732987, “Enantioselective OTUD7B fragment discovery through chemoproteomics screening and high-throughput optimisation” (Communications Chemistry, 2025).

How the values were obtained:
Assay in all cases: log2 ratio of Biotin-Ahx-Ub-VS probe labelling (compound/DMSO); higher = less target engagement, active = hit call of the paper (q ≤ 0.05, log2 ratio ≤ -1)
Conditions in all cases: treatment time: 3 h
[1] = compound: CCC1N(CCc2sccc12)C(=O)CCl
Summary of the method: (§1)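 HEK293T lysate (495 µg per sample, in Tris/CHAPS/IGEPAL buffer with protease inhibitors) was exposed in triplicate to compound at 50 or 200 µM, or to DMSO, for 3 h, then to Biotin-Ahx-Ub-VS (0.5 µM final) for 1 h. The labelled DUBs were enriched on NeutrAvidin, digested with LysC and trypsin, and analysed by diaPASEF LC-MS/MS. Average base-two log ratios of compound over DMSO came from median-normalised label-free quantities by unpaired t-test. Only proteins with at least 2 unique peptides were used.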

[2] = compound: CN1c2ccccc2C(CS1(=O)=O)NC(=O)CCl
Summary of the method: as §1

[3] = compound: Cl.ClCC(=O)N1CCc2ncncc2C1
Summary of the method: as §1

[4] = compound: Cl.Cn1ncc2C(CCCc12)NC(=O)CCl
Summary of the method: as §1

[5] = compound: ClCC(=O)NC1CCOc2ccccc12
Summary of the method: as §1

[6] = compound: ClCC(=O)NC1CCCc2ccccc12
Summary of the method: (§2)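 These values are averaged ratios of compound to vehicle, tested by unpaired t-test. HEK293T lysate (495 µg per sample) was preincubated in triplicate with compound across a concentration series or vehicle for 3 h and then with Biotin-Ahx-Ub-VS at 0.5 µM final for 1 h. Deubiquitinases carrying the probe were NeutrAvidin-enriched, digested with LysC and trypsin, and measured by diaPASEF LC-MS/MS. Ratios are expressed as log2 from global-median-normalised Spectronaut label-free quantities, and only proteins with two or more unique peptides were included.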

[7] = compound: ClCC(=O)N[C@@H]1CCCc2ccccc12
Summary of the method: as §2

[8] = compound: ClCC(=O)N[C@H]1CCCc2ccccc12
Summary of the method: as §2

[9] = compound: CCC1N(CCc2cc(OC)c(Cl)cc12)C(=O)CCl
Summary of the method: as §1

[10] = compound: CCCC1N(CCc2cc(OC)c(OC)cc12)C(=O)CCl
Summary of the method: as §1

Measured: log2 ratio of Biotin-Ahx-Ub-VS probe labelling

OTUD7B (UniProt Q6GQQ9)
Chain of UniProt Q6GQQ9 (Q6GQQ9 whole entry): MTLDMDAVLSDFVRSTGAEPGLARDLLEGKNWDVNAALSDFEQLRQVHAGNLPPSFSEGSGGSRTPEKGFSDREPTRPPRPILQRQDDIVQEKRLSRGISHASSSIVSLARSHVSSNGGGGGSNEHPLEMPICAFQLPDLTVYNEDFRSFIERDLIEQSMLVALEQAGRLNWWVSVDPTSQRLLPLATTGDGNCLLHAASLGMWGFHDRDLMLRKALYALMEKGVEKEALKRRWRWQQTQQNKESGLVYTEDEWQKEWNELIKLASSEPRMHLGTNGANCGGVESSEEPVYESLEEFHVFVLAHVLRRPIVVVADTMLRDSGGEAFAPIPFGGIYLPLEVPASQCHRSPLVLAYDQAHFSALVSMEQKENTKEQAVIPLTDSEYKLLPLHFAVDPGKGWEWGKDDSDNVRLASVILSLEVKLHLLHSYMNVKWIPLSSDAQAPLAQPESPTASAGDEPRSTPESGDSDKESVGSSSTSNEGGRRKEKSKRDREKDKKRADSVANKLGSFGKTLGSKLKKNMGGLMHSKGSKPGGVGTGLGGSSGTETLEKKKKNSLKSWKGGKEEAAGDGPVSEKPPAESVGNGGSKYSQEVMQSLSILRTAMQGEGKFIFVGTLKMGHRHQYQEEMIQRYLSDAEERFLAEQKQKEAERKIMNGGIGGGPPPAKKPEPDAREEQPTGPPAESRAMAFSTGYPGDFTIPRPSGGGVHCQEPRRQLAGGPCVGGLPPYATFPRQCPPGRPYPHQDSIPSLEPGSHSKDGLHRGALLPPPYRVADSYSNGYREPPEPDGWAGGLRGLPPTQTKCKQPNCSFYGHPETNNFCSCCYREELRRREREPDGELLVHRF
inactive: [1]; compound concentration: 50uM -0.4 | [1]; compound concentration: 200uM -0.926 | [3]; compound concentration: 50uM -0.537 | [6]; compound concentration: 0.78uM -0.175 | [6]; compound concentration: 1.56uM -0.207 | [6]; compound concentration: 3.13uM -0.537 | [6]; compound concentration: 6.25uM -0.893 | [7]; compound concentration: 0.78uM -0.133 | [7]; compound concentration: 1.56uM -0.0966 | [7]; compound concentration: 3.13uM -0.116 | [7]; compound concentration: 6.25uM -0.27 | [7]; compound concentration: 12.5uM -0.226 | [7]; compound concentration: 25uM -0.495 | [8]; compound concentration: 0.78uM -0.224 | [8]; compound concentration: 1.56uM -0.562 | [8]; compound concentration: 3.13uM -0.851 | [9]; compound concentration: 50uM -0.0276 | [9]; compound concentration: 200uM -0.501 | [10]; compound concentration: 50uM -0.433 | [10]; compound concentration: 200uM -0.824
active: [2]; compound concentration: 50uM -1.97 | [2]; compound concentration: 200uM -4.51 | [3]; compound concentration: 200uM -1.65 | [4]; compound concentration: 50uM -4.9 | [4]; compound concentration: 200uM -5.48 | [5]; compound concentration: 50uM -2.66 | [5]; compound concentration: 200uM -4.52 | [6]; compound concentration: 12.5uM -1.66 | [6]; compound concentration: 25uM -2.4 | [6]; compound concentration: 50uM -3.12 | [6]; compound concentration: 100uM -3.17 | [6]; compound concentration: 200uM -3.5 | [7]; compound concentration: 50uM -1.03 | [7]; compound concentration: 100uM -1.55 | [7]; compound concentration: 200uM -2.65 | [8]; compound concentration: 6.25uM -1.39 | [8]; compound concentration: 12.5uM -2.2 | [8]; compound concentration: 25uM -3.03 | [8]; compound concentration: 50uM -3.18 | [8]; compound concentration: 100uM -3.43 | [8]; compound concentration: 200uM -3.45

USP16 (UniProt Q9Y5T5)
Chain of UniProt Q9Y5T5 (Q9Y5T5 whole entry, looked up): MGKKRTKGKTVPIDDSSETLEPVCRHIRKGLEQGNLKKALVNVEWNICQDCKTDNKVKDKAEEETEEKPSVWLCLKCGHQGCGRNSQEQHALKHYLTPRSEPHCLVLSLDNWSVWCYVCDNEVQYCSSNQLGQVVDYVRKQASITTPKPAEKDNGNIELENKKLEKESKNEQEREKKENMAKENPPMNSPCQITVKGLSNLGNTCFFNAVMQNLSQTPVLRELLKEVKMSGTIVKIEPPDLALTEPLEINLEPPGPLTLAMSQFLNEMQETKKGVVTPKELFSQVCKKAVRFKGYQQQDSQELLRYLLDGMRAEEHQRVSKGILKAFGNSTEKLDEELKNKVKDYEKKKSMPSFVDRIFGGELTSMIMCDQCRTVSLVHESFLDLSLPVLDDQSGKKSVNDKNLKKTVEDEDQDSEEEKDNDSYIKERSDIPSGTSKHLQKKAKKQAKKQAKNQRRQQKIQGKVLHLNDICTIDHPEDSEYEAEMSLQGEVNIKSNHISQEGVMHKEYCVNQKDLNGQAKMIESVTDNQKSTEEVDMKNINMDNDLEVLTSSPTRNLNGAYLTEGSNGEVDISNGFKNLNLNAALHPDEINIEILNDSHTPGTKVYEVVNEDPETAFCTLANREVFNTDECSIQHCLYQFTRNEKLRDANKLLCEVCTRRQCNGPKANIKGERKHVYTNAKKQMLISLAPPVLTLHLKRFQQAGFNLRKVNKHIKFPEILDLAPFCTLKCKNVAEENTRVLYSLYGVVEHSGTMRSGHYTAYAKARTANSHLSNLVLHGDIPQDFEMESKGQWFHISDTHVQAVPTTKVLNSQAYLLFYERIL
inactive: [1]; compound concentration: 50uM -0.0823 | [1]; compound concentration: 200uM -0.556 | [2]; compound concentration: 50uM -0.113 | [2]; compound concentration: 200uM -0.275 | [3]; compound concentration: 50uM 0.0401 | [3]; compound concentration: 200uM -0.748 | [4]; compound concentration: 50uM -0.209 | [4]; compound concentration: 200uM -0.00919 | [5]; compound concentration: 50uM -0.0288 | [5]; compound concentration: 200uM -0.558 | [6]; compound concentration: 0.78uM -0.182 | [6]; compound concentration: 1.56uM -0.165 | [6]; compound concentration: 3.13uM -0.0224 | [6]; compound concentration: 6.25uM -0.111 | [6]; compound concentration: 12.5uM -0.299 | [6]; compound concentration: 25uM -0.0714 | [6]; compound concentration: 50uM -0.0894 | [6]; compound concentration: 100uM -0.233 | [6]; compound concentration: 200uM -0.491 | [7]; compound concentration: 0.78uM -0.0997 | [7]; compound concentration: 1.56uM -0.0515 | [7]; compound concentration: 3.13uM -0.248 | [7]; compound concentration: 6.25uM -0.0769 | [7]; compound concentration: 12.5uM -0.00208 | [7]; compound concentration: 25uM -0.0915 | [7]; compound concentration: 50uM -0.387 | [7]; compound concentration: 100uM -0.167 | [7]; compound concentration: 200uM -0.479 | [8]; compound concentration: 0.78uM -0.177 | [8]; compound concentration: 1.56uM -0.318 | [8]; compound concentration: 3.13uM 0.0709 | [8]; compound concentration: 6.25uM -0.00683 | [8]; compound concentration: 12.5uM -0.0549 | [8]; compound concentration: 25uM 0.0133 | [8]; compound concentration: 50uM 0.0578 | [8]; compound concentration: 100uM -0.181 | [8]; compound concentration: 200uM -0.253 | [9]; compound concentration: 50uM -0.285 | [9]; compound concentration: 200uM -0.652 | [10]; compound concentration: 50uM -0.265 | [10]; compound concentration: 200uM -0.972

UCHL3 (UniProt P15374)
Chain of UniProt P15374 (P15374 whole entry): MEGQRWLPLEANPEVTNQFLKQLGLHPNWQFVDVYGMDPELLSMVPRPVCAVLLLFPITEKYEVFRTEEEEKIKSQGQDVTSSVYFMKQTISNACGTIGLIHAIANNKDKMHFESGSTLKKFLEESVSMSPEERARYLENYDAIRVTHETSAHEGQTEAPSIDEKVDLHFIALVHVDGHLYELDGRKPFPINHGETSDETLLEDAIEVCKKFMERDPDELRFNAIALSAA
inactive: [1]; compound concentration: 50uM -0.196 | [1]; compound concentration: 200uM -0.314 | [2]; compound concentration: 50uM -0.297 | [2]; compound concentration: 200uM -0.153 | [3]; compound concentration: 50uM -0.183 | [3]; compound concentration: 200uM -0.417 | [4]; compound concentration: 50uM -0.099 | [4]; compound concentration: 200uM 0.0584 | [5]; compound concentration: 50uM -0.019 | [5]; compound concentration: 200uM -0.018 | [6]; compound concentration: 0.78uM -0.0289 | [6]; compound concentration: 1.56uM 0.0129 | [6]; compound concentration: 3.13uM -0.0693 | [6]; compound concentration: 6.25uM 0.048 | [6]; compound concentration: 12.5uM 0.0678 | [6]; compound concentration: 25uM -0.149 | [6]; compound concentration: 50uM 0.0701 | [6]; compound concentration: 100uM 0.149 | [6]; compound concentration: 200uM -0.0196 | [7]; compound concentration: 0.78uM -0.0917 | [7]; compound concentration: 1.56uM -0.101 | [7]; compound concentration: 3.13uM 0.0215 | [7]; compound concentration: 6.25uM 0.0584 | [7]; compound concentration: 12.5uM -0.0931 | [7]; compound concentration: 25uM -0.0862 | [7]; compound concentration: 50uM -0.186 | [7]; compound concentration: 100uM -0.142 | [7]; compound concentration: 200uM -0.0506 | [8]; compound concentration: 0.78uM -0.0451 | [8]; compound concentration: 1.56uM -0.0987 | [8]; compound concentration: 3.13uM 0.048 | [8]; compound concentration: 6.25uM 0.105 | [8]; compound concentration: 12.5uM -0.0766 | [8]; compound concentration: 25uM -0.0628 | [8]; compound concentration: 50uM -0.0352 | [8]; compound concentration: 100uM -0.00864 | [8]; compound concentration: 200uM -0.0634 | [9]; compound concentration: 50uM 0.093 | [9]; compound concentration: 200uM -0.266 | [10]; compound concentration: 50uM -0.509 | [10]; compound concentration: 200uM -0.431

USP12 (UniProt O75317)
Chain of UniProt O75317 (O75317 whole entry): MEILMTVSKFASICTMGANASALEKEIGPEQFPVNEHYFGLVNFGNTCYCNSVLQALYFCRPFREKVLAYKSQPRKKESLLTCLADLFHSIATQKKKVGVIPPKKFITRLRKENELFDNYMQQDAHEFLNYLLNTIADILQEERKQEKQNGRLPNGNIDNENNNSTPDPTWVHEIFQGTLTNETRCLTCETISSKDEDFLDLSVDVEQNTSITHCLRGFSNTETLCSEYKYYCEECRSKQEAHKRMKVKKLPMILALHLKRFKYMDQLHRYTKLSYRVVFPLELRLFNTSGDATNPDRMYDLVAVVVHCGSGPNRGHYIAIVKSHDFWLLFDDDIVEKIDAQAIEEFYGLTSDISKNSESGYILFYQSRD
inactive: [1]; compound concentration: 50uM -0.336 | [1]; compound concentration: 200uM -0.364 | [2]; compound concentration: 50uM -0.67 | [2]; compound concentration: 200uM -0.285 | [3]; compound concentration: 50uM -0.414 | [3]; compound concentration: 200uM 0.0587 | [4]; compound concentration: 50uM 0.232 | [4]; compound concentration: 200uM 0.133 | [5]; compound concentration: 50uM -0.0656 | [5]; compound concentration: 200uM -0.128 | [6]; compound concentration: 0.78uM -0.261 | [6]; compound concentration: 1.56uM -0.455 | [6]; compound concentration: 3.13uM -0.802 | [6]; compound concentration: 6.25uM -0.549 | [6]; compound concentration: 12.5uM -0.298 | [6]; compound concentration: 25uM -0.852 | [6]; compound concentration: 50uM -0.524 | [6]; compound concentration: 100uM -0.285 | [6]; compound concentration: 200uM -0.69 | [7]; compound concentration: 0.78uM -0.131 | [7]; compound concentration: 1.56uM 0.0424 | [7]; compound concentration: 3.13uM 0.272 | [7]; compound concentration: 6.25uM 0.0447 | [7]; compound concentration: 12.5uM -0.0347 | [7]; compound concentration: 25uM -0.263 | [7]; compound concentration: 50uM -0.715 | [7]; compound concentration: 100uM -0.0609 | [7]; compound concentration: 200uM -0.175 | [8]; compound concentration: 0.78uM -0.247 | [8]; compound concentration: 1.56uM -0.665 | [8]; compound concentration: 3.13uM 0.0603 | [8]; compound concentration: 6.25uM 0.103 | [8]; compound concentration: 12.5uM -0.0251 | [8]; compound concentration: 25uM -0.184 | [8]; compound concentration: 50uM -0.474 | [8]; compound concentration: 100uM -0.242 | [8]; compound concentration: 200uM -0.748 | [9]; compound concentration: 50uM -0.0261 | [9]; compound concentration: 200uM -0.904 | [10]; compound concentration: 50uM -0.303 | [10]; compound concentration: 200uM -0.368
